# RGS4 inhibitor: Inhibitors of Regulator of G Protein Signaling (RGS) 4: qHTS. actives 0.039% (n = 390,000). Transcreener GDP fluorescence polarization, RGS4-accelerated GTP hydrolysis. Potency, µM (top dose mostly 114 µM), for inactives: top-dose activity change, negative = inhibition, actives largely listed as inhibitors; also: potency is read from the fitted curve at half-maximal effect; % is scaled to controls: 0 for no effect and ±100 for the full control effect; nearly all actives have a fitted effect of over 75% in size
# Target sequence (P49798 whole entry, looked up): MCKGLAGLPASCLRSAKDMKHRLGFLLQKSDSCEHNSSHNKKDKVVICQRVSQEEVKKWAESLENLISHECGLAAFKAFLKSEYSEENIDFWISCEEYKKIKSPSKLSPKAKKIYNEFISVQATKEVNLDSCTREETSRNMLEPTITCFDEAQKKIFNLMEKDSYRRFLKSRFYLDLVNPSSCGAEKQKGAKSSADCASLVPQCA
#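 MLSMR compounds (23 nl, pin-transferred) preincubated 10 min at room temperature with a 500nM (2x) first reagent, then RGS4 at 900nM (2x) plus Transcreener GDP mix added; fluorescence polarization (620/688 nm) read before and after 90 min at 30 °C.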
# DRD3 antagonist: qHTS of D3 Dopamine Receptor Antagonist: qHTS; D(3) dopamine receptor (Homo sapiens), P35462; D3R cells, DiscoveRx beta-arrestin luminescence, antagonist mode; active compounds read low; actives 2.5% (n = 360,000); max response, negative = inhibition, %; AID 652054, 2013; in the data active = max response below about -50%; inconclusive = no clear call, values can overlap the other calls; also: % is scaled to controls: 0 for no effect and ±100 for the full control effect
#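 Cells expressing the human receptor were seeded at 1500 cells/well, incubated overnight at 37 degrees C in 5% CO2, then exposed to library compounds with dopamine controls for 90 minutes at 37 degrees C before luminescent detection.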
# B2AR arrestin: qHTS assay of beta-arrestin-biased ligands of beta2-adrenergic receptor. beta-arrestin recruitment to beta2AR, cell-based reporter. Potency, µM (top dose mostly 46.1 µM), for the others: at the highest dose activation, hits mostly activators. actives 0.02% (n = 330,000). AID 492947, 2010;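 also: potency is read from the fitted curve at half-maximal effect; 0% = DMSO controls and full agonism = EC100 isoproterenol or metaproterenol; nearly all actives have a fitted effect of over 65% in size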
# Target sequence (P07550 whole entry, looked up): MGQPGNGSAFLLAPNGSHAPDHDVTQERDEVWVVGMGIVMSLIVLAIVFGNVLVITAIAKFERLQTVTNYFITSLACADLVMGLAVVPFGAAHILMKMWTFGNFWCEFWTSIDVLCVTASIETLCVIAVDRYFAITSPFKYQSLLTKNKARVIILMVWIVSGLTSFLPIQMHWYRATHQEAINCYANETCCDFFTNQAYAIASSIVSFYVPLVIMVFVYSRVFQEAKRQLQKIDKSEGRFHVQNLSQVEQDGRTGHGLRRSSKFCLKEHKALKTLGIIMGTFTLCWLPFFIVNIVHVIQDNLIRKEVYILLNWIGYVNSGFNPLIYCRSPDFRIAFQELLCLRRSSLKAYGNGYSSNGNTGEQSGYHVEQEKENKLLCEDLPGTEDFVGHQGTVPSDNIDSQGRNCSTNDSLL
# BRCA1 expr up: qHTS Assay to Identify Small Molecule Activators of BRCA1 Expression; MCF7-BRCA1-FFLuc reporter, luminescence, 48 h; response scale: scaled: vehicle 0%, 10 µM genistein 100%; Potency, µM (titrated, usually from 46.1 µM), for the others: at the top dose activation, most hits filed as activators; actives 1.1% (n = 380,000); AID 624202, 2012; also: potency is read from the fitted curve at half-maximal effect; nearly all actives have a fitted effect of over 80% in size
#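 Activators of BRCA1 expression were detected as increased firefly luciferase luminescence in engineered MCF7 cells after 48 h compound incubation. Signals were scaled to genistein 10 microM as full activation.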
# DRD3 agonist: qHTS of D3 Dopamine Receptor Agonist: qHTS; D(3) dopamine receptor (Homo sapiens), P35462; D3R DiscoveRx beta-arrestin cells, luminescence, 90 min; max activation, %; actives 0.58% (n = 410,000); in the data active = max activation above about 30%; also: 0% is about no effect
#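 Agonist mode: compounds and dopamine controls were applied to plated cells for 90 min at 37 degrees C after an overnight attachment at 1500 cells/well. Luminescent read-out followed 30 - 60 minutes at room temperature with DiscoveRx detection reagent.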
# PTHR1 agonist: qHTS for PTHR1 Agonists: Primary Screen; Parathyroid hormone/parathyroid hormone-related peptide receptor (Homo sapiens), Q03431; HEK293 GP2 PTHR1 cells, GloSensor cAMP luminescence, 1 h; Potency, µM (doses to about 115 µM), inactives show top-dose activation, actives largely listed as activators; actives 0.075% (n = 410,000); AID 743266, 2014; also: potency is read from the fitted curve at half-maximal effect; nearly all actives have a fitted effect of over 55% in size
#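 HEK-293-derived GP2 cells expressing PTHR1 and a GloSensor cAMP reporter, 3,000/well, plated overnight, given luciferin plus IBMX (each 0.5 mM as added) for 1 h at 37 °C, then compound for 1 h at 37 °C. Luminescence was read after 15 min at room temperature.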
# An asterisk follows results filed as active; i = inactive; ? = inconclusive; . = not tested or not shown; [ ] = dose if it differs, or a comment. This is a sample that favours compounds with a hit; in the whole collection about 3.7% have one here. Unless noted, calls follow the shape of the dose curve; as a rule, active = well fitted curve in the direction sought with a large enough effect; inconclusive = small, poorly fitted or top-dose-only effect, or another doubt; inactive = no such curve, though single readings can be large; an effect the other way counts as inactive or inconclusive.
SMILES,RGS4 inhibitor,DRD3 antagonist,B2AR arrestin,BRCA1 expr up,DRD3 agonist,PTHR1 agonist
COc1ccc(NC(=O)CCCNC(=O)c2ccc(Cl)cc2)cc1S(=O)(=O)N1CCOCC1,1%,1,.,2%,8,i
COc1ccc(CNc2nccs2)cc1OC,8%,3,6%,2%,1,i
CCn1c(O)c(N=NC2=NC(=O)CS2)c2ccccc21,16%,-79*,-4%,0%,-16,i
Cc1ccc(O)c(CNc2ccccn2)c1,-10%,-4,0%,16µM*,-1,i
CCOC(=O)C1(CCCc2ccccc2)CCN(C(=O)C2CCCN(C(N)=O)C2)CC1 (stereo not given),2%,5,-1%,1%,3,0%
CCOC(=O)c1c(C)[nH]sc1=S,-32%,?,0%,11%,-4,-22%
COc1ccccc1C(=O)NCC(c1cccs1)N1CCc2ccccc21 (stereo not given),9%,-53*,0%,-21%,-14,-24%
O=C(CSc1nnc(NC(=O)c2ccccc2F)s1)NCC1CCCO1 (stereo not given),-24%,5,0%,13µM*,3,-8%
O=C(Nc1ccc2c(c1)OCCO2)C(C1CC1)N1CCN(C/C=C/c2ccccc2)CC1 (stereo not given),.,-59*,.,8%,-5,-21%
CC(C)(C)NCC(O)c1ccc(O)c(CO)n1 (stereo not given),.,.,.,.,-5,.
CCc1ccc(NC(=O)CN(CC(=O)Nc2ccc(CC)cc2)CC(C)O)cc1 (stereo not given),?,28,1%,-38%,-4,i
C=CCN(c1ccccc1OC)S(=O)(=O)c1cccc(C(=O)OCC(=O)c2c[nH]c3ccccc23)c1,-7%,4,10%,-59%,6,-17%
CCOC1=C2[C@H](c3ccc(Cl)cc3)N(S(=O)(=O)c3ccc(C)cc3)C[C@H]2n2c(=O)n(-c3ccccc3)c(=O)n2C1,.,13,.,-3%,6,-5%
O=S(=O)(c1ccc(F)cc1)c1snnc1-c1ccccc1,-3%,-18,0%,-63%,8,-16%
CC(C)COc1ccc(C(=O)N(Cc2ccco2)C2CCS(=O)(=O)C2)cc1 (stereo not given),2%,10,0%,-15%,3,-8%[57.5 µM]
COc1ccc2c(c1)CCc1c(C(=O)NCCc3ccc(OC)c(OC)c3)noc1-2,-16%,-13,0%,-20%,20,i
Cc1ccc(NC(=O)[C@@H](c2ccccc2)N2Cc3ccccc3C2=O)cc1,-8%,.,.,-8%,3,-50%
CC(C)OC(=O)c1c(NS(=O)(=O)c2ccccc2)sc2c1CCCC2,-51%[11.4 µM],-89*,0%,-14%,-2,-16%[57.5 µM]
Cc1ccccc1C(=O)NC(=S)Nc1ccc(S(=O)(=O)N2CCOCC2)cc1,-28%,-54*,0%,-16%,-13,i
O=C(NNC(=S)Nc1ccccc1Cl)c1ccccc1,-25%,-29,1%,13µM*,4,-18%
Cc1cccc2c1NC(=O)C2=O,-36%,-13,.,-10%,-21,-18%
CCCS(=O)(=O)N1CCN(C(=O)COc2ccccc2)CC1,26%,-20,-2%,5%,34*,i
Cc1[nH]c2ccc(C(=O)OCCN(C)C)cc2c1C,15%,-22,0%,58%,-22,i
CC(=O)c1cccc(OCc2cc(C(=O)N(C)CCc3cnn(C)c3)no2)c1,38%,16,-1%,46%,-5,3%
Oc1ccc(/C=C/c2cc(O)cc(O)c2)cc1,?,9,-1%,13µM*,9,-45%
SMILES,RGS4 inhibitor,DRD3 antagonist,B2AR arrestin,BRCA1 expr up,DRD3 agonist,PTHR1 agonist
C/C=C(\C)CN1CCN(c2cccc(C)c2C)CC1,27%,-88*,0%,3%,-28,8%
CCN1C(=O)C(=CC=CN(C)c2ccccc2)SC1=S,.,-23,.,2.5µM*,-3,-2%
CCc1c(C(=O)NNC(=S)NCCc2ccccc2)csc1C,-30%,-66*,-1%,-1%,-26,i
Fc1cccc(F)c1-c1nc(-c2ccncc2)no1,-8%,3,0%,8.9µM*,4,-10%
CC(=O)N1N=C(c2cccc([N+](=O)[O-])c2)OC1c1ccccc1Cl (stereo not given),-16%,-60*,0%,12%,-3,-6%
C(=Cc1cccnc1)c1ccncc1,9%,19,.,5%,14,i
COc1cc(OC)cc(-c2c(-c3cccs3)c3cc(-c4ccc5[nH]ccc5c4)ccc3n2C)c1,3%,17,-1%,-28%,39*,-10%
CC(=O)Nc1ccc(N=Nc2c(C)[nH]n(C(N)=S)c2=O)cc1,-3%,0,0%,10µM*,1,-9%
CCC(CO)Oc1cc(NCc2ccccc2Cl)c2ncn(C(C)C)c2c1 (stereo not given),-41%,9,1%,-12%,2,-19%
COc1ccc(NC(=S)Nc2ccccn2)cc1,11%,1,?,4µM*,0,-10%
C=CS(=O)(=O)O,.,.,.,.,-24,.
COc1ccc(OC)c(/C=C/c2ccccc2)c1,.,.,.,-44%,.,.
C=CCn1c(SCc2c(C)noc2C)nc2sc(C)c(C)c2c1=O,-10%,-16,0%,-85%,35*,-5%
CC(C)(C)[C@@H]1COC(=O)[C@H](Cc2ccc(F)cc2)C/C=C\C[C@@H](CC(=O)N(CCO)Cc2ccccc2)C(=O)N1,-8%,28,4%,-20%,42*,-4%
CCc1cccc(C)c1NC(=O)Cn1ccn(Cc2ccc(Cl)cc2)c(=O)c1=O,-1%,.,.,.,-16,i
O=C(O)c1ccc(-n2nc(C(F)(F)F)cc2-c2cccs2)cc1,-20%,6,1%,8%,5,-18%
Cc1cc(Br)ccc1OCc1nnc(-c2ccccc2)o1,-2%,?,.,13µM*,-13,-90%

# Assay outcomes (PubChem BioAssay)
